The supplement of paper PMC4723716

Tested on: Plasmodium falciparum NF54 gametocytes
Experiment: viability index relative to DMSO control (fraction); higher = less gametocyte killing
Conditions: 12.5 µM, incubation time: 72 h
Outline: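 P. falciparum NF54 gametocytes of each stage (I–V), in serum-containing medium (0.50% gametocytemia, 1.25% hematocrit, 40 µl), were incubated with compound at 12.5 µM in 384-well plates for 72 hr at 37°C under low oxygen. Wells received 5 µl of 5 µM MitoTracker Red CMXRos for 20 min. Then 5 µl was moved into 40 µl of 500 nM dye in serum-free medium and imaged after 30 min (three fields). The viability index was the gametocyte particle count divided by the plate mean of DMSO wells.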

[1] = gametocyte stage: Stage I viability index
[2] = gametocyte stage: Stage II viability index
[3] = gametocyte stage: Stage III viability index
[4] = gametocyte stage: Stage IV viability index
[5] = gametocyte stage: Stage V viability index

| Compound | viability index [1] | viability index [2] | viability index [3] | viability index [4] | viability index [5] |
| --- | --- | --- | --- | --- | --- |
| O=C(Nc1ccc(Cl)c(Cl)c1)Nc1ccc(Cl)c(Cl)c1 | 0.0437 | 0.0241 | 0.0353 | 0.0918 | 0.104 |
| CCOc1ccc(-c2nc(NC(=O)c3cccc(S(C)(=O)=O)c3)sc2C)cc1 | 0.956 | 0.686 | 1.1 | 0.857 | 0.857 |
| CCCCOC(=O)c1ccc(Nc2cc(C)nc3ccc(OC)cc23)cc1 | 0.0647 | 0.156 | 0.545 | 0.411 | 0.325 |
| Cc1ccc(N2C(=O)C3C(C2=O)C2(c4ccccc4)C(=O)C3(c3ccccc3)C(c3ccccc3)=C2c2ccccc2)cc1 (stereo not given) | 0.733 | 0.916 | 1.14 | 1.03 | 1.01 |
| CCOc1ccc(C2N(C)c3ccccc3N2C)cc1 | 0.996 | 1.03 | 1.08 | 0.985 | 0.901 |
| COc1ccc(C2=C(c3ccc(OC)cc3)C3(c4ccccc4)C(=O)C2(c2ccccc2)C2C(=O)N(c4ccc(C)cc4)C(=O)C23)cc1 (stereo not given) | 0.682 | 0.679 | 0.949 | 1.02 | 0.967 |
| CC(C)(C)c1ccc2c(c1)CN(Cc1ccc(Cl)cc1)CO2 | 0.12 | 0.192 | 0.385 | 0.633 | 0.442 |
| CCN(CC)CCn1c(=N)n(CC(O)c2ccc(Cl)c(Cl)c2)c2ccccc21 (stereo not given) | 0.00552 | 0.057 | 0.0608 | 0.0851 | 0.121 |
| COc1ccc(-c2cc3c(nn2)-c2ccccc2C3=O)cc1 | 0.713 | 0.675 | 0.735 | 0.693 | 1 |
| CN(C)c1ccc(C=Cc2nc(=O)c3ccccc3o2)cc1 | 0.611 | 0.713 | 0.82 | 0.921 | 0.835 |
| Oc1ccc(Cl)cc1CNc1nc2ccccc2[nH]1 | 0.0751 | 0.545 | 0.822 | 0.891 | 0.736 |
| COc1ccc2c(c1OC)C(=O)N1c3ccccc3N=C(c3ccc(C)cc3)CC21 (stereo not given) | 0.899 | 0.674 | 0.951 | 0.94 | 0.987 |
| Cn1c(=O)n(C)c2cc(CNCCNc3ccnc4cc(Cl)ccc34)ccc21 | 0.49 | 0.57 | 0.597 | 0.75 | 0.494 |
| CCOc1cccc2sc(N(Cc3cccnc3)C(=O)C3CCCCC3)nc12 | 0.478 | 0.691 | 1.09 | 0.951 | 0.989 |
| CN1C=C(c2ccc3ccccc3n2)C(c2c[nH]c3ccccc23)c2ccccc21 (stereo not given) | 0.178 | 0.0874 | 0.273 | 0.294 | 0.351 |
| O=C1c2ccccc2C2=Nc3ccccc3SC(c3cccc(F)c3)C12 (stereo not given) | 0.857 | 0.869 | 0.868 | 0.75 | 0.844 |
| COc1ccc(C(O)(CCC(C)C)C(CN2CCOCC2)c2ccc(Cl)cc2)cc1 (stereo not given) | 1.2 | 0.843 | 1.12 | 1 | 0.922 |
| COc1ccc(-c2cc(=O)oc3c4c(ccc23)OCN(Cc2ccc(F)cc2)C4)cc1 | 0.0192 | 0.0833 | 0.406 | 0.516 | 0.545 |
| COc1cc(C(=O)Nc2ccc(-c3nc4ccccc4[nH]3)cc2)cc(OC)c1OC | 0.0918 | 0.595 | 1.01 | 0.968 | 0.701 |
| Cc1cc(N(C)C)nc(Nc2ccc(NC(=O)Nc3ccccc3)cc2)n1 | 0.00262 | 0.0266 | 0.138 | 0.0285 | 0 |
| Cc1cc(=O)oc2c1ccc1oc(C(=O)c3ccccc3)c(C)c12 | 0.948 | 1 | 0.867 | 0.972 | 1.01 |
| Cc1ccc(CSCc2ccc(C(=O)NC3CC3)o2)cc1 | 0.678 | 0.965 | 1.07 | 0.924 | 0.978 |
| COc1cc(OC)cc(N2C(=O)N(Cc3ccc(C(C)(C)C)cc3)c3ccccc3S2(=O)=O)c1 | 1.04 | 0.96 | 1 | 0.785 | 0.662 |
| CCCCNc1nc(NC(C)(C)C)nc(NC(C)(C)C)n1 | 0.0157 | 0.0425 | 0.223 | 0.117 | 0.0649 |
| Cc1c(C)n(CC(O)CNC2CCCCC2C)c2ccccc12 (stereo not given) | 0.0939 | 0.217 | 0.644 | 0.766 | 0.923 |
| CCCCc1c(CCC)c(=N)c2ccccc2n1C | 1.05 | 0.911 | 1 | 0.918 | 0.701 |
| CCOC(=O)c1cnc2ccc(CC)cc2c1O | 0.377 | 0.505 | 0.734 | 0.733 | 0.846 |
| COc1ccccc1CNC(=O)CCn1c(=O)[nH]c2ccccc2c1=O | 0.867 | 0.898 | 0.912 | 0.951 | 0.912 |
| O=C(Nc1cccc(C(F)(F)F)c1)c1cc(Cl)ccc1O | 0.00552 | 0.00676 | 0.0184 | 0.0669 | 0.11 |
| Cc1cc(N2CCCC2)nc(Nc2ccc(NC(=O)CCc3ccccc3)cc2)n1 | 0.0734 | 0.0508 | 0.261 | 0.345 | 0.13 |
